EPAC1 antag – blocks human EPAC1 exchange factor; Potency, µM (doses to about 115 µM), without a hit: at the highest dose activity change, negative = inhibition, usual class: inhibitors; EPAC1 GEF assay, Rap1b-BODIPY-GDP exchange fluorescence; 0.14% of 360,000 active; O95398;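 note: plate controls were vehicle for no effect and positive control for full effect; nearly all actives have a fitted effect of over 50% in size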
EPAC1 ag – agonists of human EPAC1 | O95398 | EPAC1 agonist qHTS, biochemical assay; response scale: 100% = response to 6.5 mM cAMP | Potency, µM (titrated, usually from 154 µM), for the others: top-dose activation, hits mostly activators | 0.073% of 360,000 active | AID 720707; note: nearly all actives have a fitted effect of over 60% in size
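Read-out is the fluorescence drop as BODIPY-GDP leaves Rap1B (480 nm excitation, 540 nm emission), recorded every 5 minutes over 30 minutes. Reactions held 100 nM EPAC1, 250 nM Rap1B–BODIPY-GDP and 50 uM GDP, with 6.5 mM cAMP setting full activation.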
EPAC2 antag – antagonists of human EPAC2; 0.18% of 360,000 active; Potency, µM (highest dose often 114 µM), without a hit: at the top dose activity, negative = inhibition, actives largely listed as inhibitors; EPAC2 GEF exchange of Rap1B-BODIPY-GDP, fluorescence; AID 720708; note: % is set by controls: 0 for no effect and ±100 for the full control effect; nearly all actives have a fitted effect of over 45% in size
Target sequence (Q8WZA2 whole entry, looked up): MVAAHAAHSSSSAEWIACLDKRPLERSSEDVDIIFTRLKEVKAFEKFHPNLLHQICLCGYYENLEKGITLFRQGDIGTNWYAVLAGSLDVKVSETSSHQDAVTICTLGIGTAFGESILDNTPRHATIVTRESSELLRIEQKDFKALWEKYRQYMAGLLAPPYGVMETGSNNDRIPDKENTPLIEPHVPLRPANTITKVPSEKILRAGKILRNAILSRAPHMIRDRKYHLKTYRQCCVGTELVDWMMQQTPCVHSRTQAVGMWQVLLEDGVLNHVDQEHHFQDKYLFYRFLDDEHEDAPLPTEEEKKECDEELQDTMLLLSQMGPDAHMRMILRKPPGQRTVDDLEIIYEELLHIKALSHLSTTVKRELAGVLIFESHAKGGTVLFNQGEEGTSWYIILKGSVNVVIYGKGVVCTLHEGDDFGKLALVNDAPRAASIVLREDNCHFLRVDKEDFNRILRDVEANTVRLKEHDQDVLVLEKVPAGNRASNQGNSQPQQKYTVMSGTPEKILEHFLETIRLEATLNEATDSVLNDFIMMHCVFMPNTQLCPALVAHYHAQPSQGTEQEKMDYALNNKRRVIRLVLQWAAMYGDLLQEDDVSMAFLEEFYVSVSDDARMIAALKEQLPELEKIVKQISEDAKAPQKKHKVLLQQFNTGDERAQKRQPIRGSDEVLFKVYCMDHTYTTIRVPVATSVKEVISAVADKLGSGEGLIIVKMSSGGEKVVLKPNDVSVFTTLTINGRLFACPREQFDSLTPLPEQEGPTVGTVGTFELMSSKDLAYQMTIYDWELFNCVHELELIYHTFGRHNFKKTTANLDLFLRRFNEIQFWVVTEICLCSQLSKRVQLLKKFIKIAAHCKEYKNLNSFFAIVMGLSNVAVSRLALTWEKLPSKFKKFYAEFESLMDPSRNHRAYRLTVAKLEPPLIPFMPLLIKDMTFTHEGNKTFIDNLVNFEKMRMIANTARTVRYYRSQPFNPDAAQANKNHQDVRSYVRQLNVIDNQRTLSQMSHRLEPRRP
EPAC2 agonist – EPAC2 (human) agonism; EPAC2 activation, biochemical qHTS; response scale: 100% = 6.5 mM cAMP response; Potency, µM (highest dose often 154 µM), for inactives: at the top dose activation, actives largely listed as activators; 0.079% of 360,000 active; note: nearly all actives have a fitted effect of over 50% in size
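Readout is BODIPY fluorescence (480 nm excitation, 540 nm emission), which falls as labeled GDP is exchanged off Rap1B. EPAC2 at 100 nM acted on 250 nM RAP1B-BODIPY-GDP with 50 uM GDP present.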
The depositor's hits bear a star; i = inactive; ? = inconclusive; ! = a repeat was not active. In the library only some 0.38% were active in any assay of this set; here they are far more common. Calls come from the whole dose curve; as a rule, active = well fitted curve in the direction sought with a large enough effect; inconclusive = small, poorly fitted or top-dose-only effect, or another doubt; inactive = no such curve, though single readings can be large; an effect the other way counts as inactive or inconclusive. Potency is the fitted concentration of half-maximal effect.

SMILES	EPAC1 antag	EPAC1 ag	EPAC2 antag	EPAC2 agonist
COCCCNC(=O)c1cccc2c(-c3ccnn3C)coc12	-4%	-13%	3%	12%
C[C@H]1CN(S(=O)C(C)(C)C)[C@@H](CCO)/C1=C\CCO (stereo partly drawn)	-22%	13%	3%	5%
Cc1ccc(NC(=S)/C(C#N)=C2/Nc3ccccc3S2)cc1	?	2%	20µM*	-5%
Cc1cc(C)c(S(=O)(=O)/N=C2/C=C(Sc3ncn[nH]3)C(=O)c3ccccc32)cc1C	45µM*	11%	?	16%
Cc1ccc(C(NC(=O)C(C)C)c2cc([N+](=O)[O-])c3cccnc3c2O)cc1 (stereo not drawn)	50µM*	-6%	0%	-10%
O=C(CC(c1ccccc1)c1ccccc1)Nc1ccc(Cl)cn1	-9%	16%	-15%	6.3µM*
CC(=O)c1cccc(NC(=O)CSc2ccc(-c3ccco3)nn2)c1	10%	-2%	17%	4%
O=C1CSC(=S)N1/N=C/c1ccc(O)c(O)c1O	25µM*	-10%	19%	3%
CC(=O)Nc1ccc(S(=O)(=O)NCCC(=O)NNC(=O)c2ccccc2O)cc1	2%	1%	-4%	4%
C[C@@H]1CN([C@H](C)CO)C(=O)Cc2cc(NC(=O)Nc3ccccc3)ccc2O[C@@H]1CN(C)C(=O)Nc1ccc2c(c1)OCO2	-8%	-8%	-15%	-1%
COc1ccc(-c2cc(=O)oc3cc(OC(C)C(=O)O)ccc23)cc1 (stereo not drawn)	0%	0%	1%	-3%
Cn1cc([C@]2(O)C(=O)Nc3ccc(OC(F)(F)F)cc32)c2ccccc21	-15%	-18%	22µM*	-6%
COc1cccc2c1C(=O)c1c(O)c3c(c(O)c1C2=O)C[C@@](O)(C(C)=O)C[C@@H]3O[C@H]1C[C@H](N)[C@H](O)[C@H](C)O1	15%	4%	?	-9%
O=C(COC(=O)c1cc(S(=O)(=O)N2CCOCC2)ccc1F)NCc1ccc2c(c1)OCO2	0%	-8%	9%	-5%
Cn1c2ccccc2c2cc(/C=N/NC(=O)c3cc(O)cc(O)c3)ccc21	?	-9%	-3%	14%
c1ccc(-c2ccc3ncccc3n2)cc1	-7%	9%	-6%	4%
Cn1c2c(c(=O)c3ccccc31)CCCC2	1%	8%	-5%	1%
Cc1cc(C)c(NC(=O)COC(=O)c2cccc3c2C(=O)c2ccccc2C3=O)c(C)c1	-3%	5%	12%	1%
COCCN1C(=O)/C(=C/c2ccc(N3CCCC3)cc2)SC1=S	-20%	?	2%	20µM*
COc1ccc(C(=O)Oc2ccc(/C=N/Nc3ccc(Cl)c(C(=O)O)c3)cc2OC)cc1	-26%	-2%	20µM*	-16%
O=C(O)CCCN1C(=O)/C(=C\c2ccccc2OCc2ccccc2)SC1=S	50µM*	-1%	?	7%
CCC(C(=O)Nc1ccccc1N1CCCC1)c1ccccc1 (stereo not drawn)	-4%	-1%	5%	-6%
CN1CCN(C2=CC3=CC(=C(C#N)C#N)CCC3CC2)CC1 (stereo not drawn)	i	28µM*	213%	100µM*
O=c1[nH]ncc2c3ccccc3n(Cc3cccc(Cl)c3)c12	98%	79µM*	101%	?
CCC1=NN(C(=O)c2ccc(Br)cc2)C(O)(c2ccccc2)C1 (stereo not drawn)	88%	112µM*	-7%	1%
SMILES	EPAC1 antag	EPAC1 ag	EPAC2 antag	EPAC2 agonist
C[C@]12CC[C@@H]3c4ccc(OS(=O)(=O)O)cc4CC[C@H]3[C@@H]1CCC2=O	22µM*!	-23%	5%	10%
CC(Oc1ccc(F)cc1)C(=O)Nc1ccccc1N1CCCCC1 (stereo not drawn)	7%	4%	-25%	-5%
O=C1c2ccccc2C(c2nnnn2Cc2ccccc2)N1CCc1c[nH]c2ccccc12 (stereo not drawn)	-15%	8%	75µM*	10%
Nc1ncnc2c1ncn2[C@@H]1O[C@H](C(=O)N2CCN(c3ccc(Cl)cn3)CC2)[C@@H](O)[C@H]1O	-27%	2%	-4%	7%
O=C(O)c1ccc(COc2ccccc2/C=C2/NC(=O)N(c3cccc(Cl)c3)C2=O)cc1	?	89µM*	?	20%
CN(C)c1ccc(C(=O)c2ccc(O)cc2O)cc1	2%	4%	-5%	-8%
O=C(c1ccccc1)c1ccc2ccccc2c1	6%	12%	?	18%
CCN1/C(=C/C=C/c2sc3ccccc3[n+]2CC)Sc2ccccc21	-11%	-15%	-6%	4%
COc1ccccc1/C=C/C=C1\Oc2c(ccc(O)c2CN2CCN(CCO)CC2)C1=O	118%	100µM*	47%	?
O=C(COc1ccc(F)cc1)Nc1nccs1	-8%	-1%	182%	35µM*
O=C(O)/C=C\C(=O)Nc1ccccc1C#Cc1ccc(Br)cc1	-3%	14%	10µM*	9%
Nc1c(C(=O)NCC2CCCO2)sc2nc3c(c(-c4ccco4)c12)CC/C3=C\c1ccco1 (stereo not drawn)	20µM*	-5%	-2%	-11%
Fc1ccc(-c2nc3c4ccccc4ccn3c2Cc2cccc(Cl)c2)cc1	6%	12%	5%	9%
CC/C(C)=N\N=C\c1c(O)n(CC)c2cc(C3=NNC(=O)CC3)ccc12	-6%	7%	-5%	3%
O=c1oc2cc(O)ccc2cc1-c1nc2ccccc2o1	86%	63µM*	8%	?
Cc1ccc(C2/C=C\CC(NC(=O)OCC3c4ccccc4-c4ccccc43)CC(=O)N2Cc2ccccc2)cc1 (stereo not drawn)	6%	-6%	-4%	10%
COC1OC2COC(c3ccccc3)OC2C2OC12 (stereo not drawn)	2%	17%	8%	8%
CN(CCO)c1ccc(C=NNc2ccc([N+](=O)[O-])cc2S(=O)(=O)Nc2ccccc2C(=O)O)cc1	50µM*	-6%	?	1%
CC(=O)c1ccc2c(c1)C1C=CCC1C(c1ccncc1)N2 (stereo not drawn)	-13%	-2%	0%	-5%
Nn1cnnc1N/N=C/c1ccc(Cl)c([N+](=O)[O-])c1	16µM*	-11%	5%	3%
Cc1ccc(NC(=O)CN2C(=O)S/C(=C/c3ccc(O)c([N+](=O)[O-])c3)C2=O)cc1C	45µM*	1%	?	-12%
COC(=O)c1cc2c(-c3ccccc3)cc3ccccn3c-2c1C(=O)OC	-7%	9%	-4%	11%
CCN1CCN(C2=CC3=CC(=C(C#N)C#N)CCC3CC2)CC1 (stereo not drawn)	455%	50µM*	434%	25µM*
COc1ccccc1OCCC(=O)Nc1cccc(S(=O)(=O)N2CCOCC2)c1	-2%	5%	-2%	6%
CSc1ccc(CN2CCC2(C)C(=O)NC2CCN(Cc3ccccc3)CC2)cc1 (stereo not drawn)	-1%	-9%	2%	4%
Cc1cc(C)c(Nc2cc(S(=O)(=O)O)c(N)c3c2C(=O)c2ccccc2C3=O)c(C)c1	50µM*	-21%	?	-4%
CCCCc1nc(SCCOC)c2c(=O)n(C)c(=O)n(C)c2n1	-15%	-3%	18µM*	11%

Source: PubChem BioAssay
